Out of some 63,000 compounds screened, about 1,100 (1.7%) were called active. The list comes from a sample in which actives are over-represented; it also holds similar structures and randomly drawn compounds. Entries with a potency or affinity are not part of this list. Unmarked numbers belong to inactive results. No stated cut-off is given here; in the data, active means cytotoxicity above about 50%; inactive means the rest.
Test: HPDE-C7 pancreatic duct cell viability loss – fluorescence, HTS (AID 430);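 further: cells exposed to compound for 48 hours before viability readout; 0% = vehicle and 100% = reference cytotoxic drug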
Details: HPDE-C7 pancreatic duct cells viability, at 10 µM, stronger effect = higher value

SMILES | cytotoxicity
CCOC(=O)CSC1=C(C#N)C(c2ccco2)C(C(=O)Nc2cccc(C(F)(F)F)c2)=C(C)N1 (stereo not given) | 12.4%
O=C(O)CCCC(=O)Nc1ccccc1Br | 5.7%
CC1CCN(CCCNC(=O)C2CCN(S(=O)(=O)N3CCCCC3)CC2)CC1 | -11.8%
O=C(Nc1ccc(N2CCOCC2)c(Cl)c1)c1ncn[nH]1 | -2.8%
c1ccc(CN2CCN(c3ncnc4nc[nH]c34)CC2)cc1 | 8.4%
COc1cccc(OC)c1-c1nn2c(-c3cc(-c4ccccc4)n[nH]3)nnc2s1 | 68.9% (active)
CC(C)(C)NC(=O)CSc1nsc(SCC(=O)NC(C)(C)C)c1C#N | 1.2%
Cc1csc(NC(=O)C2CCC(C)(C(=O)O)C2(C)C)n1 (stereo not given) | -12.1%
CCOc1nc2ccccc2nc1NS(=O)(=O)c1ccccc1 | 0.8%
CSc1ccc(/C=N/n2nnnc2N)cc1 | -10.4%
CC1=C(C(=O)Nc2ccccc2)C(c2ccncc2)C(C#N)=C(SCC(=O)NC2CC2)N1 (stereo not given) | -16.3%
N#CC1=C(N)Oc2cc(O)ccc2C1c1ccccc1 (stereo not given) | -11.3%
O=C(CS(=O)(=O)c1ccccc1)N1CCCCCC1 | -5.2%
Cc1ccc(S(=O)(=O)N(C)c2nonc2C)cc1 | 9.7%
COc1ccc(OC)c(NS(=O)(=O)c2ccc(N3CCCC3=O)cc2)c1 | 75.9% (active)
CCOCCCN1CC(C(=O)NCCc2ccccc2)CC1=O (stereo not given) | -5.3%
OCCN1CCN(C(=S)c2ccc(Cl)cc2)CC1 | -26%
c1coc(-c2nc3nc4ccccc4n3nc2-c2ccco2)c1 | 77.5% (active)
C=C1c2ccc(C)cc2NC(=O)N1c1ccccc1 | -11.1%
COc1ccc(-c2nnc(NC(=O)c3cc(Cl)ccc3Cl)o2)cc1 | 33.1%

SMILES | cytotoxicity
COc1ccc(CC(NC(C)=O)C(=O)N2CCN(C(=O)Nc3ccc(Cl)cc3)CC2)cc1OC (stereo not given) | 4.9%
N#CCSc1nc2cc(C(=O)N3CCCC3)ccc2c(=O)n1Cc1ccccc1 | -0.6%
O=C1CC(N2CCOCC2)C(=O)N1CCc1ccccc1 (stereo not given) | 5.1%
COc1cccc(C2=NOC(C(=O)NCc3ccco3)C2)c1 (stereo not given) | 40.7%
OCCNc1ncnc2c1c(-c1ccccc1)c(-c1ccccc1)n2Cc1ccco1 | 37.5%
CCn1cc(C(=O)NC2CCCCCC2)c2cc(OC)c(OC)cc2c1=O | -1.3%
COc1ccc(NC(C)=O)cc1NC(=O)CSc1nnc(-c2ccccc2)n1N | -1.2%
CCOc1ccc2[nH]c(=O)c(CN(Cc3ccco3)C(=O)c3ccc(Br)cc3)cc2c1 | 22.7%
COc1cc(S(=O)(=O)N2CCCC3(CCCCC3)C2)ccc1-n1cnnn1 | 78.1% (active)
COc1ccc(-c2cc(C(F)(F)F)nc(NC3CCCC3)n2)cc1OC | 24.7%
O=C(Nc1ccon1)c1ccc2c(c1)OCO2 | -3.5%
Cc1nc2sc3c(c2c(=O)o1)CCC3 | 4.8%
COc1ccc(CCNC(=O)CN(C2CCCCC2)S(C)(=O)=O)cc1OC | -1%
OCCN1CCN(c2ncnc3c2sc2nc(N4CCOCC4)c4c(c23)CCC4)CC1 | 35.6%
COc1cccc(-c2nnc(NC(=O)c3cccc(F)c3)o2)c1 | 61.8% (active)
CCOC(=O)C1CCN(C(=O)CNS(=O)(=O)c2cccs2)CC1 | -14.6%
CCc1cc(-c2[nH]ncc2-c2ccc3c(c2)OCO3)c(O)cc1O | 46.1%
O=c1c2ccccc2[nH]c(=S)n1CCN1CCN(Cc2ccccc2)CC1 | -3.8%
CCOC(=O)C1=C(SCC(=O)Nc2ccccc2)NC(=O)C(C#N)C12CCCCC2 (stereo not given) | 1.9%
COc1ccc(N2CCN(Cc3cc(=O)oc4ccc(Cl)cc34)CC2)cc1 | -1.8%

SMILES | cytotoxicity
Cc1cc(Cl)ccc1OCCCC(N)=O | -4.7%
COC(=O)C(C(=O)OC)C(C(C)C)C(C(=O)OC)C(=O)OC | 5.9%
FC(F)(F)c1cc(-c2ccco2)nc(NCc2ccco2)n1 | 0.5%
COC(=O)Cc1cc(=O)n(-c2nc3ccccc3s2)[nH]1 | 74.2% (active)
O=C(c1ccc(COc2ccccc2Cl)o1)N1CCN(c2ccccc2)CC1 | -4.6%
CC(C)NC(=O)Cn1c(SCC(=O)N2CCCc3ccccc32)nc2ccccc21 | -5.8%
O=C(O)C1C2C=CC3(CN(CC(O)COc4ccccc4)C(=O)C13)O2 (stereo not given) | -8.7%
CCOC(=O)c1[nH]c(C)c(C(=O)Nc2ccc(C)c(C)c2)c1C | 8.5%
Brc1ccc(C2=Nn3c(nnc3-c3n[nH]c4c3CCC4)SC2)cc1 | 61.4% (active)
CC(C)(C)c1ccc(-c2nc(C#N)c(NCc3ccncc3)o2)cc1 | 54.6% (active)
Cc1ccc2cc(CN(Cc3ccc(F)cc3)Cc3nnnn3C3CCCC3)c(=O)[nH]c2c1 | 23.4%
Cc1c(C(=O)OCC2CCCO2)[nH]c2c1C(=O)CC(c1ccco1)C2 (stereo not given) | 62.4% (active)
CCCCOC(=O)CSc1nc(N)c(C#N)c(-c2ccc(OC)cc2)c1C#N | -16%
Fc1ccc(-c2cc3nc(-c4ccccc4)cc(N4CCN(CCN5CCOCC5)CC4)n3n2)cc1 | 53% (active)
COc1cccc(OCCn2c(C)c(/C=N/n3cnnc3)c3ccccc32)c1 | 75.8% (active)
Cc1cc(N2C(=O)C(=O)/C(=C(/O)c3ccc(F)cc3)C2c2cccc(Br)c2)no1 (stereo not given) | 71.5% (active)
CCOc1cc(NC(=O)c2ccco2)c(OCC)cc1NC(=O)CCC(=O)NCc1cccnc1 | 32.8%
CC(=O)N1CCc2cc(S(=O)(=O)NCCN3CCC(C)CC3)ccc21 | 2.7%
COc1cc2c(=O)n(Cc3ccco3)c(=O)n(CC(=O)c3cccc(Br)c3)c2cc1OC | 55% (active)
Cc1cc(C)n(-c2nncc(-c3ccccc3)n2)n1 | 0.6%
